# ERK AVP inh – vasopressin-driven ERK pathway inhibition | HEK293-V1b, vasopressin-stimulated pERK AlphaScreen | Potency, µM (series often up to 57.5 µM), without a hit: at the highest dose activity, negative = inhibition, hits mostly inhibitors | actives 0.99% (n = 72,000); note: % is set by controls: 0 for no effect and ±100 for the full control effect; nearly all actives have a fitted effect of over 55% in size
#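 Phosphorylated ERK1/2 detected via AlphaScreen bead proximity in lysates of V1b-expressing HEK293 cells given 25 nM vasopressin for 5 min after 30 min compound exposure (37 °C). AC50 from Hill equation; basal DMSO 0%, vasopressin 100%.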
# HEK293 cAMP cs – counter-screen for TSHR agonists: cAMP increase in parental HEK293; AID 938; Potency, µM (doses to about 57.1 µM), for inactives: at the highest dose activation, hits mostly activators; actives 2.5% (n = 73,000); parental HEK293 CNG cAMP sensor, membrane potential fluorescence; note: % of control where 0% means no effect; nearly all actives have a fitted effect of over 55% in size
#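 Counterscreen for endogenous-receptor signalling: CNG-channel HEK 293 cells report cAMP rise by membrane depolarization. After 60 min dye equilibration with 100 uM RO 20-1724, compounds incubated 30 min before bottom-read fluorescence at 590 nm.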
# CRE-bla Fsk – CRE-bla signaling modulation under forskolin stimulation; CHO CRE-bla reporter (cAMP response element driving beta-lactamase), forskolin EC10, beta-lactamase ratio; Potency, µM (highest dose often 38.2 µM), inactives show at the highest dose activity change, negative = inhibition, hits mostly activators; actives 2.5% (n = 71,000); AID 662; active = well fitted activation curve with a large enough effect in the signal ratio, with a control signal flat, not every such curve was filed as active; inconclusive = small, poorly fitted or top-dose-only effect, or effect the other way, or a change in a side signal; the % refers to the signal ratio; note: % of control where 0% means no effect
#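 CRE-bla CHO reporter cells treated with compound titration plus EC10 NKH 477 (water-soluble forskolin), incubated 3 h at 37 °C; CCF4 loading 2 h at room temperature, 460/530 nm emission ratio read, AC50 values derived for positive or negative modulators.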
# IkB signaling – inhibitors of IkB signaling in ABC-DLBCL cells; ABC-DLBCL IkBa-CBG/CBR dual luciferase ratio, 4 h; response scale: scaled: untreated 0%, proteasome inhibitor 100%; Potency, µM (titrated, usually from 57.1 µM), without a hit: at the top dose IkBa stabilization activation; actives 0.04% (n = 110,000); active = well fitted curve in the direction sought with a large enough effect in the signal ratio, not every such curve was filed as active; inconclusive = small, poorly fitted or top-dose-only effect, or a change in a side signal; the % refers to the signal ratio;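 note: the direction sought is a rising ratio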
#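 Luminescence ratio of IκBα-fused green versus native red beetle luciferase in OCI-Ly3 cells, 4 h post-doxycycline with compound; red signal alone, scaled from basal (0%) to zero light (-100%), flagged nonspecific or cytotoxic effects.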
# TSHR ag – TSH receptor (human) agonism; actives 0.48% (n = 73,000); Potency, µM (top dose mostly 57.1 µM), for the others: top-dose activation, hits mostly activators; HEK293-CNG-TSHR cells (CNG channel as cAMP sensor), membrane potential dye, cAMP; active = well fitted activation curve with a large enough effect in the main read-out, with a control signal flat, not every such curve was filed as active; inconclusive = small, poorly fitted or top-dose-only effect, or a change in a side signal; inactive = no such curve, though single readings can be large or run the other way; % of control where 0% means no effect;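 note: the control signal comes from parental cells without the receptor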
# Target sequence (P16473 whole entry, looked up): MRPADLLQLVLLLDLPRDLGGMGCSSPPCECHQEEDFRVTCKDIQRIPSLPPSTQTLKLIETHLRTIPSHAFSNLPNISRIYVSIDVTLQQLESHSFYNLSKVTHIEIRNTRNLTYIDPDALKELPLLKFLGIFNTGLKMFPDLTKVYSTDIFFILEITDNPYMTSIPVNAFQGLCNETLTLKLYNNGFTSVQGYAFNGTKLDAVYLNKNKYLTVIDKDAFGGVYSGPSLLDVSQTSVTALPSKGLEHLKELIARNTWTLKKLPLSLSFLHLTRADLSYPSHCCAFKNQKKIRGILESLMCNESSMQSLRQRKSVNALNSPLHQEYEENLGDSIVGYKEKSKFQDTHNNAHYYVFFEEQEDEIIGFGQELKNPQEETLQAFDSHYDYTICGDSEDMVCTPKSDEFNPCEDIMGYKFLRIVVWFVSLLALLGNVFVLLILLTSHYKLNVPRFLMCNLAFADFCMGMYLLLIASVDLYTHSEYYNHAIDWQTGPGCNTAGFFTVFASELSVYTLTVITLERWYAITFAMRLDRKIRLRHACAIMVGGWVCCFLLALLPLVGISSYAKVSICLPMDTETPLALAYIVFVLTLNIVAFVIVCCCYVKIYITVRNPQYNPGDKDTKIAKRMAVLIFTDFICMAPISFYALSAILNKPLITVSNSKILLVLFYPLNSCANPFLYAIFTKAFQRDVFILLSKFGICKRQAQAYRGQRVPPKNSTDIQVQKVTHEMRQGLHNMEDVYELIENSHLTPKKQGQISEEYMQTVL
#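 HEK 293 cells stably expressing TSHR and a modified CNG channel, with CNG-only parental cells as counterscreen, were preloaded 60 min at room temperature with membrane potential dye containing 100 uM RO 20-1724. Compound exposure was 30 min, and depolarization was read as fluorescence at 590 nm.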
# * = called active by the depositor; u = inconclusive; x = no result shown; [ ] = dose if it differs, or a comment. An excerpt weighted towards active compounds, which were near 3.6% of everything screened. Unless noted, calls come from the whole dose curve; as a rule, active = well fitted curve in the direction sought with a large enough effect; inconclusive = small, poorly fitted or top-dose-only effect, or another doubt; inactive = no such curve, though single readings can be large; an effect the other way counts as inactive or inconclusive. Potency is the fitted concentration of half-maximal effect.
SMILES,ERK AVP inh,HEK293 cAMP cs,CRE-bla Fsk,IkB signaling,TSHR ag
COc1cccc(-c2cc(C(=O)Nc3cc(C)on3)no2)c1,0%,24%,-11%,0%,14%
CCN(CC)c1nc(N)c2c(N)nc3c(c2c1C#N)CC(c1ccccc1)O3 (stereo unspecified),u,u,10µM*,u,u
CCCn1c(=O)c(C(=O)NCc2ccc(OC)c(OC)c2)c(O)c2ccccc21,5%,11%,u,u,13%
CC(C)c1ccc(NC(=O)CN(C)S(=O)(=O)c2ccc3c(c2)n(C)c(=O)c(=O)n3C)cc1,x,x,x,2%,x
CCOc1ccc(-c2cc3nc(C4CCN(C(=O)OC(C)(C)C)CC4)c(C(=O)O)cn3n2)cc1,u,-15%,13µM*,0%,x
C=CCn1cnc2c(c1=O)c1nc3ccccc3nc1n2/N=C/c1cccc(OC)c1OC,-13%,-8%,u,-1%,-6%
OC1(c2cccc(C(F)(F)F)c2)CCN(c2ncnc3c2[nH]c2ccc(F)cc23)CC1,25µM*,-3%,u,u,-5%
Cc1cccc(OCCn2c(-c3ccc(Cl)cc3)nc3ccccc3c2=O)c1C,x,x,x,0%,x
CCCc1cc(=O)oc2cc(C)cc(OCc3nn[nH]n3)c12,-18%,2%,-1%,1%,6%
CCOc1ccc(NC(=O)c2sc3nc4c(cc3c2N)CCCCCC4)cc1,x,x,x,-1%,x
Cn1c(-c2ccc(F)cc2)cnc1SCC(=O)Nc1ccccc1N1CCOCC1,32µM*,u,u,u,u
COc1cc2c(cc1OC)/C(=C/C(=O)N1CCOCC1)NC(C)(C)C2,u,-5%,5µM*,-2%,3%
COCCCN1C(=O)c2ccccc2C1C(=O)NC1CCCCCC1 (stereo unspecified),16%,u,-2%,2%,u
Cc1ccccc1NC(=O)CSc1ccc(-c2ccccn2)nn1,x,x,x,2%,x
Cc1cc(C)c(-c2csc(-c3cc4ccccc4oc3=O)n2)cc1C,x,x,x,0%,x
Cc1oc(-c2ccccc2F)nc1CS(=O)(=O)CC(=O)N1CCN(Cc2ccccc2)CC1,u,20%,-2%,1%,x
COc1ccccc1Nc1nc(N)nc(CSc2nc(C)cc(C)n2)n1,-12%,13%,10µM*,1%,-2%
COc1ccc(-c2c(C)nn3c(C(F)(F)F)cc(-c4ccccc4)nc23)cc1,x,x,x,0%,x
COc1ccc(-c2nc(CSCC(=O)N3CCc4ccccc43)c(C)o2)cc1OC,19%,10%,-1%,-1%,5%[11.4 µM]
COC(=O)NCC(c1cccnc1)N1CCN(c2ccc(F)cc2)CC1 (stereo unspecified),x,x,x,-3%,x
S=C(c1ccc(-c2ccccc2Cl)o1)N1CCOCC1,25µM*,21%,28%,-4%,x
CCCCCn1c(SCCc2ccccc2)nc2c1c(=O)[nH]c(=O)n2C,-21%,19%,12%,0%,28%
COc1cc(-c2nnc(-c3cccs3)o2)cc(OC)c1OC,-25%,8%,2.5µM*,0%,0%
Cn1ncc2c(NCc3ccc(Cl)cc3)ncnc21,x,x,x,-4%,x
COc1ccc(OCCSc2nnc3sc4ccccc4n23)cc1,29%,22%,0.5µM*,u,16%[11.4 µM]
SMILES,ERK AVP inh,HEK293 cAMP cs,CRE-bla Fsk,IkB signaling,TSHR ag
Cc1noc(C)c1C(=O)N1CCC[C@@]2(CCN(C(=O)Nc3cccc(F)c3)C2)C1,-1%,14%,-9%,3%[11.4 µM],5%
CC(C)C1N=C2c3ccccc3N=C(SCC(=O)NCc3ccc(Cl)cc3)N2C1=O (stereo unspecified),x,x,x,0%,x
COC(=O)c1ccc(OC)c(CSc2nnc(COc3ccccc3)o2)c1,1%,13µM*,u,u,u
Cc1cc(C)c(NC(=O)CSc2nc(-c3ccc(F)cc3)nc3c2Cc2c(CO)cnc(C)c2O3)c(C)c1,x,x,x,0%,x
CN(C)c1ncc2nc(-c3ccc(F)cc3)c(=O)n(CCc3ccccc3)c2n1,5%,u,u,2%[11.4 µM],u
O=C1[C@@H]2C(c3ccccc3Cl)=NO[C@@H]2C(=O)N1Cc1ccccc1,12%,2%,-6%,7%,3.2µM*
CCOC(=O)c1cnc(-n2cc(C)cn2)nc1NCc1ccc2c(c1)OCO2,-15%,u,2.5µM*,1%,u
COc1ccc(OC)c(/C=c2\sc3nc(-c4cccs4)nn3c2=O)c1,22%,2%,-9%,0%,-7%
Cc1cc(C)c2c(n1)nn1c(C3CC3)cc(C(F)(F)F)nc21,-2%,30%,20%,-1%,x
Cc1ccc(S(=O)(=O)N(Cc2nccn2C)C(C)C)cc1,0%,25%,u,7%,25µM*
CCNC(=O)[C@@H]1O[C@@H](n2cnc3c(NCc4ccccc4)ncnc32)[C@@H](O)[C@H]1O,x,3.2µM*,1%,u,u
COCCCN1C(=O)c2[nH]nc(-c3cc(C)cc(C)c3O)c2C1c1ccc(O)c(OC)c1 (stereo unspecified),-22%,u,10µM*,0%,u
Cn1c(=O)[nH]c(=O)c2c1nc(Br)n2CCCSc1nc2ccccc2o1,32µM*,u,10µM*,u,u
COc1ccc(-n2ccnc2SCC(=O)Nc2ccccc2)cc1,18%,3.2µM*,-3%,0%,u
COc1ccc(NC(=O)c2cnc(C)cn2)cc1-n1cnnn1,40µM*,-5%,5%,1%,9%
COc1ccc(-c2nc3cnc(N4CCOCC4)nc3n(C3CC3)c2=O)cc1,-12%,u,1.3µM*,-1%[11.4 µM],u
CCC/C=C(\CCC)C(NS(=O)(=O)c1cccc2cccnc12)c1ccc(-c2ccccc2)cc1 (stereo unspecified),24%,-3%,2%,x,-1%
CCOC(=O)C1CCN(S(=O)(=O)c2cn(C)c(=O)n(C)c2=O)CC1,x,16µM*,-6%,u,u
Cc1nn(-c2ccc(F)cc2)c2nc(N)c(C#N)c(-c3cccs3)c12,6%,12%,7.9µM*,4%,28%
Cc1cc(-c2ccccc2)c(C#N)c(N)n1,-16%,5%,13µM*,0%,5%
CCC(SC1=Nc2ccccc2C2=NC(CC(C)C)C(=O)N12)C(=O)Nc1ccc2c(c1)OCO2 (stereo unspecified),-4%,16µM*,u,u,u
COc1cccc2c1cc1c(=O)n(CC(=O)O)nc(C)n12,x,x,x,-1%,x
CCCC1(CCC)NC(=O)NC1=O,-5%,2%,-13%,1%,-3%
c1ccc(OCc2nn3c(-c4n[nH]c5c4CCC5)nnc3s2)cc1,-12%,u,u,-4%,u
CN(C)c1ccc(-c2cc(-n3ccnc3)ncn2)cc1,3%,-15%,10µM*,0%[11.4 µM],0%

# High-throughput results deposited in PubChem by National Center for Advancing Translational Sciences (NCATS).
